The results in this text go back to PubChem BioAssay (EPA / NIEHS).

Each structure is given as a SMILES string. Results filed as inconclusive are left out. The source made the active and inactive calls. Rule for the calls: active = hit-call score of the fitted dose curve at least 0.9, where 1 is the maximum; inconclusive = response in the unintended direction; inactive = score below 0.9.

Chain of Bile acid receptor (Homo sapiens) (Q96RI1 whole entry, looked up, the tested form may be a part): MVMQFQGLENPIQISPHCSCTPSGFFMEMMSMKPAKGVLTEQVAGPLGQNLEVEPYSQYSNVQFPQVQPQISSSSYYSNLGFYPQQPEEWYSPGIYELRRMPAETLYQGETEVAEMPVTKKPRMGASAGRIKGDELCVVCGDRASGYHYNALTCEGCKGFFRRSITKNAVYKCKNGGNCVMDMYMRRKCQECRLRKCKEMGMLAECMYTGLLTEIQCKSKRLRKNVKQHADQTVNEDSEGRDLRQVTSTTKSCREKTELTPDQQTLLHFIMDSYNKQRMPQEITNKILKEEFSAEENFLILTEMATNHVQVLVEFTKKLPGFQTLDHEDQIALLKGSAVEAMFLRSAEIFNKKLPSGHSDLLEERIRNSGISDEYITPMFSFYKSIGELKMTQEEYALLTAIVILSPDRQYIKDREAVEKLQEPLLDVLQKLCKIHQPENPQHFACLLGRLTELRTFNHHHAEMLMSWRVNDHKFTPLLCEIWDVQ

The test addresses Bile acid receptor (Homo sapiens) (UniProt Q96RI1). The test is described as follows: OT_FXR_FXRSRC1_1440: Odyssey Thera (OT) 24-hour HEK293T Protein-Complementation Assay for Farnesoid X receptor/SRC-1 Co-activator (AID 2283384). How it is done:
OT_FXR_FXRSRC1_1440 is a cell-based assay that uses HEK293T, a human kidney cell line, with measurements taken at 24 hours after chemical dosing in a 384-well plate.OT_FXR_FXRSRC1_1440 is one of one assay component(s) measured or calculated from the OT_FXR_FXRSRC1_1440 assay. It is designed to make measurements of protein fragment complementation, a form of binding reporter, as detected with fluorescence intensity signals by Protein-fragment Complementation technology.Data from the assay component OT_FXR_FXRSRC1_1440 was analyzed into 1 assay endpoint. This assay endpoint, OT_FXR_FXRSRC1_1440, was analyzed in the positive analysis fitting direction relative to DMSO as the negative control and baseline of activity. Using a type of binding reporter, measures of receptor for gain-of-signal activity can be used to understand the binding at the pathway-level as they relate to the gene NR1H4. Furthermore, this assay endpoint can be referred to as a primary readout, because the performed assay has only produced 1 assay endpoint. To generalize the intended target to other relatable targets, this assay endpoint is annotated to the nuclear receptor intended target family, where the subfamily is non-steroidal.
Protein-fragment complementation assay, or PCA, is a method for the identification and quantification of protein-protein interactions. In the PCA, the proteins of interest ("bait" and "prey") are each covalently linked to fragments of a third protein (e.g. DHFR, which acts as a "reporter"). Interaction between the bait and the prey proteins brings the fragments of the reporter protein in close proximity to allow them to form a functional reporter protein whose activity can be measured.
Turning to `Nc1nc(N)c2nc(CNc3ccc(C(=O)N[C@@H](CCC(=O)O)C(=O)O)cc3)cnc2n1`, the compound was classed as inactive. Same read-out and setting: for `Nc1ccc(S(=O)(=O)c2ccc(N)cc2)cc1` the value was “inactive”; for `Cc1cc(=O)[nH]c(=S)[nH]1`, “inactive”. Same read-out and setting: for `Cc1nc(-c2ccc3c(c2)CCN(CCC2CCC(NC(=O)/C=C/c4ccc(F)cc4)CC2)CC3)no1` (configuration not stated) the value was “inactive”. In the case of `Cc1ccccc1Cl`, the result was inactive. With `COc1cc(S(=O)(=O)O)c(C)cc1N=Nc1c(O)ccc2cc(S(=O)(=O)O)ccc12`, the result was inactive.

As for `O=C(O)CCCCC(=O)O`, the compound was classed as inactive. Still for that read-out and setting: for `CC1(C)CC(N=C=O)CC(C)(CN=C=O)C1` (configuration not stated) the value was “inactive”; for `CC(=O)OCCOCCOCCOC(C)=O`, “inactive”.

For `Oc1ccc2ccccc2c1N=Nc1ccccc1`, the AC50 (as a rule, the midpoint of the concentration-response curve, whichever way the signal moves) is 32.9 µM (active). For `CCc1c(C(=O)NN2CCCCC2)nn(-c2ccc(Cl)cc2Cl)c1-c1ccc(Br)cc1`, the AC50 was 1.28 µM (active). Consider `COc1cc(-c2nc(NC(=O)c3cc4cc(C)cc(C)c4n3CC(=O)O)sc2CCC2CCCCC2)c(OC)cc1Cl`, for which the AC50 was 10.1 µM (active). Turning to `C=CCOC(=O)c1ccccc1C(=O)OCC=C`, the result was inactive. As for `O=C(O)Cc1ccccc1Nc1c(Cl)cccc1Cl`, the outcome was inactive.

Regarding `CCCCN(CCCC)CCCC`, the compound was classed as inactive. Same read-out and setting: with `CCOC(=O)C(C)(C)Oc1ccc(Cl)cc1` the entry was “inactive”. Take `O=c1[nH]cc(F)c(=O)[nH]1`: the AC50 was 5.73 µM (active).

In the case of `CC(CO)OC(C)CO` (configuration not stated) (tested in a mixture with another compound), the outcome was inactive. The same measure, in the same setting: with `NC(=O)Cn1c(=O)cc(CCN2CCN(c3nccc4sccc34)CC2)c2ccc(F)cc21` the entry was “inactive”.

`Cc1cc(NC(=O)C(=O)O)cc(C)c1Oc1ccc(O)c2c1CCC2`: the call was inactive. Same read-out and setting: for `CCCCCCCCCCO` the value was “inactive”; for `CCCCCCCCCCCC(=O)OC`, “inactive”.
